From PubChem BioAssay AID1159580 (chemical genetic matrix, 2015)
Out of some 5,500 compounds screened, about 2,000 (36%) were called active. Another 18% or so got no clear call; they are omitted. The list shows a part of the results. A number with no mark means an inactive call. No stated cut-off is given here; in the data, active means normalized growth mostly below about 0.91 (no sharp cut-off); inconclusive means no clear call, values can overlap the other calls; inactive means mostly above about 0.92.

Assay: chemical genetic growth profiling, strain panel (AID 1159580);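 further: tested at 20 µM; growth read once vehicle control cultures reached saturation at 30 °C; 1 = growth at the plate median or of vehicle wells; lower values mean less growth of the strain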
Conditions: S. cerevisiae deletion strains, growth OD
[1] = locus YDL101C, strain DUN1, hits give low values
[2] = locus YHR030C, strain SLT2, hits give low values

CC(=O)c1csc([N+](=O)[O-])c1
normalized growth (locus YAL013W, strain DEP1, hits give low values): 1.01
normalized growth (locus YBR229C, strain ROT2, hits give low values): 1.02
normalized growth [1]: 0.951
normalized growth (locus YDL134C, strain PPH21, hits give low values): 1
normalized growth (locus YDR150W, strain NUM1, hits give low values): 0.921
normalized growth (locus YEL061C, strain CIN8, hits give low values): 1.02
normalized growth (locus YGR078C, strain PAC10, hits give low values): 0.975
normalized growth (locus YGR229C, strain SMI1, hits give low values): 1.01
normalized growth [2]: 1.08
normalized growth (locus YHR087W, strain rtc3, hits give low values): 1.02
normalized growth (locus YJL187C, strain SWE1, hits give low values): 0.983
normalized growth (locus YJR043C, strain POL32, hits give low values): 1
normalized growth (locus YJR075W, strain HOC1, hits give low values): 0.99
normalized growth (locus YKL190W, strain CNB1, hits give low values): 1.01
normalized growth (locus YLR039C, strain RIC1, hits give low values): 1
normalized growth (locus YLR058C, strain SHM2 (second series), hits give low values): 0.998
normalized growth (locus YLR085C, strain ARP6, hits give low values): 0.89
normalized growth (locus YLR262C, strain YPT6, hits give low values): 0.976
normalized growth (locus YML094W, strain GIM5, hits give low values): 1.02
normalized growth (locus YMR219W, strain ESC1, hits give low values): 0.996
normalized growth (locus YMR263W, strain SAP30, hits give low values): 1.01
normalized growth (locus YMR307W, strain GAS1, hits give low values): 1.03
normalized growth (locus YNL153C, strain GIM3, hits give low values): 0.947
normalized growth (locus YNL298W, strain CLA4 (second series), hits give low values): 1.02
normalized growth (locus YNL322C, strain KRE1, hits give low values): 1.01
normalized growth (locus YNR030W, strain Alg12, hits give low values): 1.02
normalized growth (locus YPL055C, strain LGE1, hits give low values): 0.996
normalized growth (locus YPL241C, strain CIN2, hits give low values): 1.09
normalized growth (locus YPR135W, strain CTF4, hits give low values): 0.988

O=C(Nc1ccc(Cl)cc1)c1csc([N+](=O)[O-])c1
normalized growth (locus YAR019C, strain CDC15, hits give low values): 0.92
normalized growth (locus YBL105C, strain PKC1, hits give low values): 0.93
normalized growth (locus YBR135W, strain CKS1, hits give low values): 0.931
normalized growth (locus YBR136W, strain MEC1, hits give low values): 0.927
normalized growth (locus YBR160W, strain CDC28, hits give low values): 0.933
normalized growth (locus YDL017W, strain CDC7, hits give low values): 0.938
normalized growth (locus YDL028C, strain MPS1, hits give low values): 0.922
normalized growth [1]: 0.943
normalized growth (locus YDL108W, strain KIN28, hits give low values): 0.929
normalized growth (locus YDL132W, strain cdc53, hits give low values): 0.908
normalized growth (locus YDL214C, strain PRR2, hits give low values): 0.874
normalized growth (locus YDR052C, strain DBF4, hits give low values): 0.936
normalized growth (locus YDR054C, strain cdc34, hits give low values): 0.901
normalized growth (locus YDR226W, strain ADK1, hits give low values): 0.923
normalized growth (locus YDR477W, strain SNF1, hits give low values): 0.803
normalized growth (locus YER123W, strain YCK3, hits give low values): 0.795
normalized growth (locus YER133W, strain GLC7, hits give low values): 0.764
normalized growth (locus YFL009W, strain cdc4, hits give low values): 0.913
normalized growth (locus YFL029C, strain CAK1, hits give low values): 0.919
normalized growth (locus YFR003C, strain YPI1, hits give low values): 0.924
normalized growth (locus YFR019W, strain FAB1, hits give low values): 0.918
normalized growth (locus YFR028C, strain CDC14, hits give low values): 0.915
normalized growth (locus YGR040W, strain KSS1, hits give low values): 0.797
normalized growth (locus YGR052W, strain FMP48, hits give low values): 0.826
normalized growth (locus YGR092W, strain DBF2, hits give low values): 0.545
normalized growth [2]: 0.583 (active)
normalized growth (locus YHR079C, strain IRE1, hits give low values): 0.764
normalized growth (locus YHR082C, strain KSP1, hits give low values): 0.891
normalized growth (locus YHR205W, strain SCH9, hits give low values): 0.786
normalized growth (locus YIL147C, strain SLN1, hits give low values): 0.923
normalized growth (locus YJL095W, strain BCK1, hits give low values): 0.697
normalized growth (locus YJL128C, strain PBS2, hits give low values): 0.935
normalized growth (locus YJL157C, strain FAR1, hits give low values): 0.827
normalized growth (locus YJR016C, strain ILV3, hits give low values): 0.926
normalized growth (locus YJR066W, strain TOR1 (second series), hits give low values): 0.752
normalized growth (locus YJR066W, strain TOR1, hits give low values): 0.759
normalized growth (locus YKL048C, strain ELM1, hits give low values): 0.874
normalized growth (locus YKL067W, strain YNK1, hits give low values): 0.894
normalized growth (locus YKL101W, strain HSL1, hits give low values): 0.894
normalized growth (locus YKL193C, strain SDS22, hits give low values): 0.92
normalized growth (locus YKL203C, strain TOR2, hits give low values): 0.857
normalized growth (locus YLR113W, strain HOG1, hits give low values): 0.596 (active)
normalized growth (locus YLR133W, strain CKI1, hits give low values): 0.873
normalized growth (locus YLR403W, strain SFP1, hits give low values): 0.79
normalized growth (locus YML070W, strain DAK1, hits give low values): 0.832
normalized growth (locus YMR001C, strain CDC5, hits give low values): 0.92
normalized growth (locus YMR205C, strain PFK2 (second series), hits give low values): 0.862
normalized growth (locus YMR277W, strain FCP1, hits give low values): 0.914
normalized growth (locus YNL006W, strain LST8, hits give low values): 0.921
normalized growth (locus YNL020C, strain ARK1, hits give low values): 0.863
normalized growth (locus YNL161W, strain CBK1, hits give low values): 0.933
normalized growth (locus YNL183C, strain NPR1, hits give low values): 0.829
normalized growth (locus YNL207W, strain RIO2, hits give low values): 0.908
normalized growth (locus YNL222W, strain SSU72, hits give low values): 0.919
normalized growth (locus YNL307C, strain MCK1 (second series), hits give low values): 0.818
normalized growth (locus YOL078W, strain AVO1, hits give low values): 0.923
normalized growth (locus YOL136C, strain PFK27, hits give low values): 0.861
normalized growth (locus YOR061W, strain CKA2, hits give low values): 0.882
normalized growth (locus YOR119C, strain RIO1, hits give low values): 0.86
normalized growth (locus YOR231W, strain MKK1, hits give low values): 0.825
normalized growth (locus YOR329C, strain SCD5, hits give low values): 0.924
normalized growth (locus YPL031C, strain PHO85, hits give low values): 0.773
normalized growth (locus YPL153C, strain RAD53, hits give low values): 0.795
normalized growth (locus YPL204W, strain HRR25, hits give low values): 0.757
normalized growth (locus YPL209C, strain IPL1, hits give low values): 0.926
normalized growth (locus YPL256C, strain CLN2, hits give low values): 0.712 (active)
normalized growth (locus YPR025C, strain CCL1, hits give low values): 0.929
normalized growth (locus YPR106W, strain ISR1, hits give low values): 0.94
normalized growth (locus YPR111W, strain DBF20, hits give low values): 0.925
normalized growth (strain NNK1, hits give low values): 0.944
normalized growth (strain TSCII, hits give low values): 0.928
